# Experimental data from PubChem BioAssay (NCI).
# Several values for one entry are separate records, joined by “and”; a condition that tells them apart may be missing. Equal entries are not always repeated. The panel holds about 83,000 compounds, 20% with a hit somewhere; the sample as a whole holds those more often.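 Treatment: one concentration, 48 hours, 96-well format. Scoring: percent growth, with anything below 10 considered active.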 A number with no mark means an inactive call. Activity calls are given as the source filed them.
# System: MDA-MB-468 breast
# Test: NCI-60 one-dose screen, 48 h (100 = growth as untreated, 0 = no growth, -100 = all killed)
# Conditions: 10 µM unless noted
row,SMILES,growth
1,COc1nc(Nc2cccc(C(F)(F)F)c2)nc(OC)n1,112%
2,C=C1C(=O)O[C@H]2[C@H]1CC/C(COC(=O)c1ccc(C(=O)O)s1)=C\CC[C@@]1(C)O[C@@H]21,-46.7% (active)
3,CN(C)CCCOc1c2ccc(Cl)cc2nc2c1oc1ccc(Cl)cc12,-48% (active)
4,CCOC(=O)N(O)c1ccc(/C=C/c2ccccc2)cc1,-59.5% (active) and -52.6% (active)
5,COc1ccc(-c2c(N)n[nH]c2-c2cc3c(c(OC)c2OC)OCO3)cc1,104%
6,Cc1c(C(=O)/C=C/Nc2c(Cl)cc(S(N)(=O)=O)cc2Cl)sc2nc3ccccc3n12,102%
7,CS(=O)(=O)Cc1cnc(C2OCCO2)s1,97.7%
8,O=C(CN1CCN(c2cccc(Cl)c2)CC1)N1CCN(c2nnc(-c3ccc(Cl)cc3)c(-c3ccc(Cl)cc3)n2)CC1,97.5%
9,COC(=O)[C@]12CC[C@@H](C(/C=C/c3cccnc3)=N/O)[C@@H]1[C@H]1CC[C@@H]3[C@@]4(C)CC(=C/c5cccnc5)/C(=N/O)C(C)(C)[C@@H]4CC[C@@]3(C)[C@]1(C)CC2,13.1%
10,Cc1ccc2[nH]c(=S)[nH]c(=O)c2c1,102%
11,O=C(N/N=C/c1ccccc1O)c1ccccc1O,17%
12,CCCCCCCCCCCCCCCCOc1ccc(S(=O)(=O)N(C)C)cc1[N+](=O)[O-],84.2%
13,CCOc1ccc(NC(=O)c2ccccc2-c2ccccc2C(=O)O)cc1,101%
14,O=C(Nc1cccc([N+](=O)[O-])c1)c1ccc2ccccc2c1O,52.4%
15,CCOC(=O)C(C#N)C1CCCCC1 (stereo not given),124%
16,NC(=O)c1c(NC(=O)c2ccc3ccccc3c2)sc2c1CCC(=O)C2,85.8%
17,OC1COC(OCc2ccccc2)C(O)C1O (stereo not given),94.8%
18,COc1ccc(Sc2ccc3[nH]c(=O)nc(N)c3c2)cc1,92.7%
19,O=C(C(=O)N1CCCCC1)c1ccc(OC2OC(CO)C(O)C(O)C2O)cc1 (stereo not given),100%
20,CCOP(=O)(OCC)OC[C@]12CCC(C)(C)CC1C1=CC[C@@H]3[C@@]4(C)CCCNC(C)(C)[C@@H]4CC[C@@]3(C)[C@]1(C)CC2 (stereo not given in full),53.5%

row,SMILES,growth
1,O=C(O)CCCN1C(=O)CSC1=S,99.3%
2,O=C(N/N=C/c1cccc(O)c1O)c1ccccc1,-12.6% (active)
3,CN1CCN(Cc2ccc(NC(=O)c3cncc(C#Cc4cnc5[nH]ncc5c4)c3)cc2C(F)(F)F)CC1,40%
4,c1ccc(CCSc2ncnc3nc[nH]c23)cc1,49%
5,c1ccc2cc(Cn3cc(CSc4nc5ccccc5s4)nn3)ccc2c1,106%
6,C/C(N)=C(\C#N)C(=O)c1ccccc1,97.7%
7,Cc1cccc(CC(=O)c2ccccc2)n1,92.8%
8,Cc1cc(=O)n2nc(-c3cn(C)c4ccc(Cl)cc34)sc2n1,-42.5% (active)
9,CCN(CCO)CCNc1ccc(C)c2sc3cc(Cl)ccc3c(=O)c12,-47.7% (active)
10,COc1ccc(Nc2nc(N/N=C/c3ccc(O)cc3)nc(Nc3ccc([N+](=O)[O-])cc3)n2)cc1,117%
11,COc1ccc(/C=C/C(=O)c2cc(OC)c(OC)c(OC)c2)cc1OCc1cn(Cc2ccc(F)cc2)nn1,25.2%
12,Nc1ccc(Br)cc1C(F)(F)F,110%
13,C[C@H](CCC(=O)NCc1ccc(C(=O)Nc2ccccc2N)cc1)[C@H]1CC[C@H]2[C@@H]3[C@@H](O)C[C@@H]4C[C@H](O)CC[C@]4(C)[C@H]3CC[C@]12C,71.2%
14,c1ccc(Oc2c3ccccc3nc3ccccc23)cc1,-4.55% (active)
15,COC1=CC(c2ccc[nH]2)=N/C1=C\c1[nH]c(C)c(C(=O)CCCCC(=O)Oc2ccc3c(c2)CCC2C3CC[C@]3(C)[C@@H](O)CC[C@@H]23)c1C (stereo not given in full),52.2%
16,COC(=O)C1=C(C)C(=O)CC1,110%
17,Cc1ccc(C(=O)N/N=C/c2cccc([N+](=O)[O-])c2)cn1,89.5%
18,C=C1C(=O)O[C@H]2[C@H]1CC/C(COC(=O)OCCCCCOC(=O)OC/C1=C/CC[C@@]3(C)O[C@H]3[C@H]3OC(=O)C(=C)[C@@H]3CC1)=C\CC[C@@]1(C)O[C@@H]21,-38.5% (active)
19,C=CCc1cc(Cl)cc2c(OC(C)=O)c(C(C)=O)c(-c3ccccc3)nc12,116%
20,COc1ccc(C2=NN(C(C)=O)C(c3ccc(Oc4ccnc5cc(Cl)ccc45)c(OC)c3)C2)cc1 (stereo not given),54%
